Assay outcomes as filed in PubChem BioAssay.
CHOP inhibitor: inhibitors of CHOP induction in ER stress response. inhibition, % at 10 µM. 220,000 tested, 3.8% active. CHO-K1 CHOP-promoter luciferase, tunicamycin-induced, 15-18 h;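 active means compounds that reduced the stress-induced luciferase reporter signal by more than about 70% of percent inhibition, limit read from the data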
WT yeast gro inh: growth inhibition of WT yeast, mitochondrial fusion screen; mitochondrial fusion phenotypic screen, WT strain; inhibition, % at 10 µM; 190,000 tested, 2.1% active; AID 1362; in the data active means inhibition above about 58%; tested in S. cerevisiae
RAM network inh: blocks the yeast RAM network. S. cerevisiae dse1pr::URA3 reporter, 5-FOA growth OD615, 2 d; analog-sensitive cbk1-as2 kinase mutant strain. inhibition, % at 50 µM. 190,000 tested, 1.8% active. AID 868;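 active means inhibition above a set limit, 3 SD over mean compound inhibition, cut at about 8.4% in these data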;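 further: inhibition rescues growth on 5-FOA so higher OD means more RAM inhibition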
L major viab: reduces viability of Leishmania major promastigotes | inhibition, % at 10 µM | 200,000 tested, 9% active | resazurin fluorescence viability | AID 1063; in the data active means inhibition above about 50%;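 further: promastigotes grown with compound for 44 hours at 28 °C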
RAM 5-FOA: restores 5-FOA growth of efflux-deficient yeast; 1,200 tested, under 10 active; S. cerevisiae efflux-deficient reporter strain, 5-FOA growth OD615, 2 days; AID 1305; max inhibition, %; shares compounds with RAM network inh; call rule not given here
Large screens that a line does not name were inactive (follow-up assays come after a bar, where shown). Most compounds without a hit are left out; they make up all but 13% or so of the library.

CC(=O)Nc1cccc(OCCCNC(=O)C2CCC2)c1	none (no result: WT yeast gro inh, RAM network inh, L major viab)
Cc1ccc(SCCC(=O)OCC(=O)NCC2CCCCC2)cc1	none
COc1cccc(NC(=S)N(Cc2ccc(Cl)cc2)Cc2ccc(C(=O)O)cc2)c1	RAM network inh 14 | RAM 5-FOA inactive
CCCCCC(=O)Nc1nc(C)c(-c2csc(Nc3ccc(Cl)cc3)n2)s1	none
Cc1ccc(Oc2ccc(NC(=O)CCC(=O)OCC(=O)c3cccs3)cc2)cc1C	RAM network inh 13 | RAM 5-FOA inactive
Cn1nc(C(F)(F)F)c(/C=N/OC(=O)c2ccccc2)c1SCc1ccc(Cl)cc1	RAM network inh 12 | RAM 5-FOA inactive
O=C(Nc1ccc(Cl)c(Cl)c1)c1ccc(Cn2cc(Cl)cn2)cc1	WT yeast gro inh 78, RAM network inh 13 | RAM 5-FOA inactive
CCOC(CNc1c([N+](=O)[O-])c(=O)n(C)c(=O)n1C)OCC	none
CCOc1ccccc1OCCCNCc1ccco1	none
Cc1cc(C(=O)Nc2ccccc2C(=O)N2CCCCC2)ccc1[N+](=O)[O-]	none
C=CCc1cccc(/C=N/NC(=O)C(C)Nc2ccc(C)cc2)c1O (stereo unspecified)	RAM network inh 16 | RAM 5-FOA inactive
S=c1[nH]nc(Cc2noc3ccccc23)n1-c1ccccc1	none
CC(=O)c1cn(Cc2ccccc2)c(=O)[nH]c1=O	none
CCOC(=O)c1c(-c2cccs2)csc1NC(=O)COC(=O)c1c(C)noc1C	RAM network inh 12 | RAM 5-FOA inactive
Cc1ccc(OCCN2CCN(C(=O)CCC(=O)Nc3nnc(CC(C)C)s3)CC2)cc1	none (no result: WT yeast gro inh, RAM network inh, L major viab)
COc1cccc(C(=O)N2N=C(c3cccc(OC)c3)CC2(O)C(F)(F)F)c1 (stereo unspecified)	none
CCc1cc2c(=O)n(Cc3ccco3)c(SCc3c(C)noc3C)nc2s1	RAM network inh 13 (no result: CHOP inhibitor) | RAM 5-FOA inactive
COc1ccccc1-c1cc(C(F)(F)F)nc(N2CCN(c3ccccc3)CC2)n1	RAM network inh 13 | RAM 5-FOA inactive
O=C(/C=C/c1ccco1)Oc1cccc2cccnc12	none (no result: WT yeast gro inh, RAM network inh, L major viab)
COC(=O)c1ccc(OC)c(CSc2nnc(-c3ccc(C(C)(C)C)cc3)o2)c1	RAM network inh 14 | RAM 5-FOA inactive
COc1nc(-c2ccccc2)ccc1-c1noc(COc2ccccc2)n1	RAM network inh 13 | RAM 5-FOA inactive
NNC(=O)CNC(c1ccccc1)c1cc(Br)ccc1NC(=O)c1ccccc1Br (stereo unspecified)	none
CC1=CC(C)(C)n2c(O)c(N=NC(N)=S)c3cccc1c32	RAM network inh 13 | RAM 5-FOA inactive
NNC(=O)CNC(c1ccccc1)c1cc(Br)ccc1NC(=O)c1cccc(Cl)c1 (stereo unspecified)	none
Cc1ccc(N2C(=O)C3NN=C(C(=O)OCc4ccccc4)C3C2=O)c(C)c1 (stereo unspecified)	none
CN(C[C@@H](CC1CCCCC1)N(C[C@H](Cc1ccccc1)N(CCc1ccccc1)N=O)N=O)N=O	RAM network inh 14 | RAM 5-FOA inactive
CC(=O)N(CCC(c1ccccc1)c1ccco1)Cc1cccs1 (stereo unspecified)	RAM network inh 28 | RAM 5-FOA inactive
CC(Nc1[nH]c(=O)n(C)c(=O)c1N=O)c1ccccc1 (stereo unspecified)	none
O=C(CCC(=O)OCCCC(F)(F)C(F)(F)F)Nc1ccc(Cl)cc1Cl	CHOP inhibitor 80, RAM network inh 29 | RAM 5-FOA inactive
CC(C)CNS(=O)(=O)c1ccc(CCC(=O)Nc2cc(Cl)ccc2Oc2ccccc2)cc1	RAM network inh 13 | RAM 5-FOA inactive
Cc1ccc(NC(=O)COc2ccc(CCO)cc2-n2nc3ccccc3n2)cc1C	RAM network inh 12 | RAM 5-FOA inactive
Cc1ccc(S(=O)(=O)NCCC(c2ccccc2)c2ccco2)cc1 (stereo unspecified)	RAM network inh 14 | RAM 5-FOA inactive
Cn1nc(C(F)(F)F)c(/C=N/OC(=O)c2ccccc2Cl)c1SCc1ccccc1Cl	RAM network inh 12 | RAM 5-FOA inactive
CCCCC(=O)O[C@H]1CC[C@H]2[C@@H]3CCc4cc(O)ccc4[C@H]3CC[C@]12C	WT yeast gro inh 91, RAM network inh 14 | RAM 5-FOA inactive
Fc1ccc(NC(=S)NC23CN4CN(CN(C4)C2)C3)cc1	none
Cc1ccc(NS(=O)(=O)c2cc(-c3n[nH]c(=O)c4ccccc34)ccc2C)cc1	none
CCN(CC)c1ccc(C(=O)OCC(=O)Nc2ccccc2-c2ccccc2)cc1	RAM network inh 22 | RAM 5-FOA inactive
CCCc1nn(C)c(C(=O)Nc2ccc(C(C)(C)C)cc2)c1Cl	WT yeast gro inh 63, RAM network inh 13 | RAM 5-FOA inactive
CCOC(=O)c1[nH]cnc1N=Nc1c(O)ccc2ccccc12	RAM network inh 15 | RAM 5-FOA inactive
